Columns and labels:
Test in all cases: PBM binding z-score (relative to random genomic background probes); higher = stronger binding; sequences stand for … in GC…GCGATTGACAGCGTAGAATGAAGG
[1] = system: RARb homodimer (NR concentration 270 nM)
Method in brief: (§1)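 Probes were double-stranded and carried 34-nt variable regions with direct-repeat seeds, single-nucleotide variants, half-site ablations and random human genomic background sequences, printed on custom Agilent 4×180K protein-binding microarrays. Arrays were incubated 1 h with ligand-free nuclear receptor dimers in PBS pH 7.4, 2% milk, 0.02% Triton X-100, 1 mM DTT, 0.2 mg/mL BSA and 0.4 mg/ml salmon testes DNA. Antibodies against each partner (one per run) detected binding, and scanned fluorescence was regression-normalized. Binding z-scores use the random background probes as reference.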

[2] = system: RARg:RXRa (NR concentration 270 nM, RXRa partner concentration 90 nM)
Method in brief: as §1

[3] = system: RARg homodimer (NR concentration 270 nM)
Method in brief: as §1

[4] = system: RXRa DBDmut IVT, anti-RXR (DBD mutation: RXRa K156A/R161A, NR concentration 90 nM)
Method in brief: as §1

[5] = system: RXRa homodimer (NR concentration 180 nM)
Method in brief: as §1

[6] = system: THRa:RXRa (NR concentration 90 nM, RXRa partner concentration 90 nM)
Method in brief: as §1

[7] = system: THRa homodimer (NR concentration 90 nM)
Method in brief: as §1

[8] = system: VDR:RXRa (NR concentration 270 nM, RXRa partner concentration 90 nM)
Method in brief: as §1

[9] = system: VDR homodimer (NR concentration 270 nM)
Method in brief: as §1

GCTGCTCGGTCAGGTTGGTCAGCTAACGGGTACG
PBM binding z-score [1]: 1.53
PBM binding z-score [2]: 0.691
PBM binding z-score [3]: 2.11
PBM binding z-score [4]: -0.37
PBM binding z-score [5]: -0.405
PBM binding z-score [6]: -0.155
PBM binding z-score [7]: -0.287
PBM binding z-score [8]: -0.457
PBM binding z-score [9]: -0.476

CGTCCAAGGTCAGCAGGTCGGTGAAAGCGACGTG
PBM binding z-score [1]: 4.14
PBM binding z-score [2]: 5.49
PBM binding z-score [3]: 6.04
PBM binding z-score [4]: 2.37
PBM binding z-score [5]: 4.37
PBM binding z-score [6]: 3.57
PBM binding z-score [7]: 1.92
PBM binding z-score [8]: 3.71
PBM binding z-score [9]: 1.3

TCTTGTAGATCAAGAGGAGGTTAAGAAAGATCGA
PBM binding z-score [1]: 0.486
PBM binding z-score [2]: 0.616
PBM binding z-score [3]: 0.204
PBM binding z-score [4]: 0.251
PBM binding z-score [5]: 0.72
PBM binding z-score [6]: 0.611
PBM binding z-score [7]: -0.142
PBM binding z-score [8]: 0.632
PBM binding z-score [9]: -0.158

AGAATGAGGTTATACGTAAATCAGGGAAGAAAGT
PBM binding z-score [1]: 0.771
PBM binding z-score [2]: 1.56
PBM binding z-score [3]: 1.08
PBM binding z-score [4]: 1.72
PBM binding z-score [5]: 2.06
PBM binding z-score [6]: 2.17
PBM binding z-score [7]: 0.605
PBM binding z-score [8]: 1.21
PBM binding z-score [9]: 0.824

AGAACGAGGGTACGCTGAGTTGATAGCAGAGTAG
PBM binding z-score [1]: -0.336
PBM binding z-score [2]: 0.424
PBM binding z-score [3]: 0.303
PBM binding z-score [4]: 0.994
PBM binding z-score [5]: 0.16
PBM binding z-score [6]: 0.2
PBM binding z-score [7]: -0.484
PBM binding z-score [8]: 1.15
PBM binding z-score [9]: 2.14

CCTCGGAGGACAGCAGGAGGTCAGAGCTGCCAGA
PBM binding z-score [1]: 3.24
PBM binding z-score [2]: 3.07
PBM binding z-score [3]: 2.93
PBM binding z-score [4]: -0.25
PBM binding z-score [5]: 1.56
PBM binding z-score [6]: 2.41
PBM binding z-score [7]: 0.786
PBM binding z-score [8]: 1.09
PBM binding z-score [9]: 0.762

CGTCAAAGTTCAAGGTAACATAACAGAAAGCAGC
PBM binding z-score [1]: 3.84
PBM binding z-score [2]: 5.43
PBM binding z-score [3]: 6.33
PBM binding z-score [4]: 4.63
PBM binding z-score [5]: 4.69
PBM binding z-score [6]: 2.92
PBM binding z-score [7]: 1.05
PBM binding z-score [8]: 3.63
PBM binding z-score [9]: 2.9

TCTACTAGTTGATTAGGGCAACCGAAACAGCGGA
PBM binding z-score [1]: 0.379
PBM binding z-score [2]: 0.164
PBM binding z-score [3]: 0.225
PBM binding z-score [4]: 0.346
PBM binding z-score [5]: 0.0714
PBM binding z-score [6]: 0.604
PBM binding z-score [7]: -0.104
PBM binding z-score [8]: 0.208
PBM binding z-score [9]: -0.302

CTCGATAGGTCGTGCTCAGGTGAGTATACCAAAC
PBM binding z-score [1]: 1.07
PBM binding z-score [2]: 2.26
PBM binding z-score [3]: 1.2
PBM binding z-score [4]: 0.506
PBM binding z-score [5]: 1.29
PBM binding z-score [6]: 2.86
PBM binding z-score [7]: 0.582
PBM binding z-score [8]: 0.637
PBM binding z-score [9]: 0.0382

ATCGCTAGGTAACCAAGTTCAGTGAATGCCGAAC
PBM binding z-score [1]: 0.915
PBM binding z-score [2]: 0.229
PBM binding z-score [3]: 0.277
PBM binding z-score [4]: 0.0688
PBM binding z-score [5]: 0.062
PBM binding z-score [6]: 0.934
PBM binding z-score [7]: -0.378
PBM binding z-score [8]: 3.74
PBM binding z-score [9]: 1.7

GGAACGAGGGTATTCGAGTTGATAGCATGGCGAT
PBM binding z-score [1]: -0.529
PBM binding z-score [2]: -0.0783
PBM binding z-score [3]: 0.118
PBM binding z-score [4]: 0.869
PBM binding z-score [5]: 0.0441
PBM binding z-score [6]: 1.82
PBM binding z-score [7]: -1.03
PBM binding z-score [8]: 1.18
PBM binding z-score [9]: 0.63

AGTCAAAGTTCACTAGGTAAGGTAAGATTCAGCT
PBM binding z-score [1]: 3.88
PBM binding z-score [2]: 4.78
PBM binding z-score [3]: 6.02
PBM binding z-score [4]: 4.18
PBM binding z-score [5]: 3.95
PBM binding z-score [6]: 2.51
PBM binding z-score [7]: 1.03
PBM binding z-score [8]: 3.96
PBM binding z-score [9]: 3.36

GTTCCAAGGTGAATAGGTCGTTGATGAGTAGGCG
PBM binding z-score [1]: 2.22
PBM binding z-score [2]: 2.74
PBM binding z-score [3]: 1.76
PBM binding z-score [4]: 0.23
PBM binding z-score [5]: 1.72
PBM binding z-score [6]: 2.4
PBM binding z-score [7]: 0.975
PBM binding z-score [8]: 1.08
PBM binding z-score [9]: 0.742

CACGAAAGGTCGGTTGAGGTGAGTATACGGATAA
PBM binding z-score [1]: 2.56
PBM binding z-score [2]: 2.89
PBM binding z-score [3]: 3.15
PBM binding z-score [4]: 0.785
PBM binding z-score [5]: 2.36
PBM binding z-score [6]: 5.03
PBM binding z-score [7]: 1.69
PBM binding z-score [8]: 2.37
PBM binding z-score [9]: 0.932

ATCTCTAGGTAAAAGTTCAATGAATCCCGAGGAT
PBM binding z-score [1]: 3
PBM binding z-score [2]: 2.3
PBM binding z-score [3]: 2.41
PBM binding z-score [4]: 1.29
PBM binding z-score [5]: 2.4
PBM binding z-score [6]: 1.71
PBM binding z-score [7]: 0.132
PBM binding z-score [8]: 2.25
PBM binding z-score [9]: 2.73

AGAACGAGGGCACGCTGAGTTGATACCAGAGTAG
PBM binding z-score [1]: 1.13
PBM binding z-score [2]: 1.91
PBM binding z-score [3]: 2.16
PBM binding z-score [4]: 1.46
PBM binding z-score [5]: 1.44
PBM binding z-score [6]: 1.74
PBM binding z-score [7]: 0.271
PBM binding z-score [8]: 2.23
PBM binding z-score [9]: 1.98

CTCGACAGGTCGGTTGAGGTGAGTATACGGATAA
PBM binding z-score [1]: 0.715
PBM binding z-score [2]: 0.769
PBM binding z-score [3]: 0.825
PBM binding z-score [4]: -0.127
PBM binding z-score [5]: 0.289
PBM binding z-score [6]: 4.41
PBM binding z-score [7]: 1.11
PBM binding z-score [8]: 0.149
PBM binding z-score [9]: 0.012

ATCTCTGGGTAAAGTTCAGTGAAAGATCGATAGA
PBM binding z-score [1]: 2.68
PBM binding z-score [2]: 2.19
PBM binding z-score [3]: 2.4
PBM binding z-score [4]: 1.43
PBM binding z-score [5]: 1.57
PBM binding z-score [6]: 1.11
PBM binding z-score [7]: 0.412
PBM binding z-score [8]: 1.64
PBM binding z-score [9]: 1.62

From the supplement of paper PMC6555819
